According to PubChem BioAssay AID1053173 (Broad Institute, 2014):
In all, about 1,500 compounds went through this assay and about 390 (26%) were called active. No rule for the calls is given here. The list is a sample of the results. Potency and affinity values are given separately.

Molecular target: Histone-lysine N-methyltransferase NSD2 (Homo sapiens) (UniProt O96028)
Assay: NSD2 methyltransferase inhibitors, dose response, biochemical, AlphaScreen, cherry-picked samples (AID 1053173);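 also: 0% = neutral control wells and -100% = positive control wells on each plate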
Conditions: NSD2 H4 peptide methylation, 120 min; series mostly up to 10 µM; activity change, negative = inhibition: at the top concentration

Sequence of Histone-lysine N-methyltransferase NSD2 (Homo sapiens) (O96028 whole entry, looked up): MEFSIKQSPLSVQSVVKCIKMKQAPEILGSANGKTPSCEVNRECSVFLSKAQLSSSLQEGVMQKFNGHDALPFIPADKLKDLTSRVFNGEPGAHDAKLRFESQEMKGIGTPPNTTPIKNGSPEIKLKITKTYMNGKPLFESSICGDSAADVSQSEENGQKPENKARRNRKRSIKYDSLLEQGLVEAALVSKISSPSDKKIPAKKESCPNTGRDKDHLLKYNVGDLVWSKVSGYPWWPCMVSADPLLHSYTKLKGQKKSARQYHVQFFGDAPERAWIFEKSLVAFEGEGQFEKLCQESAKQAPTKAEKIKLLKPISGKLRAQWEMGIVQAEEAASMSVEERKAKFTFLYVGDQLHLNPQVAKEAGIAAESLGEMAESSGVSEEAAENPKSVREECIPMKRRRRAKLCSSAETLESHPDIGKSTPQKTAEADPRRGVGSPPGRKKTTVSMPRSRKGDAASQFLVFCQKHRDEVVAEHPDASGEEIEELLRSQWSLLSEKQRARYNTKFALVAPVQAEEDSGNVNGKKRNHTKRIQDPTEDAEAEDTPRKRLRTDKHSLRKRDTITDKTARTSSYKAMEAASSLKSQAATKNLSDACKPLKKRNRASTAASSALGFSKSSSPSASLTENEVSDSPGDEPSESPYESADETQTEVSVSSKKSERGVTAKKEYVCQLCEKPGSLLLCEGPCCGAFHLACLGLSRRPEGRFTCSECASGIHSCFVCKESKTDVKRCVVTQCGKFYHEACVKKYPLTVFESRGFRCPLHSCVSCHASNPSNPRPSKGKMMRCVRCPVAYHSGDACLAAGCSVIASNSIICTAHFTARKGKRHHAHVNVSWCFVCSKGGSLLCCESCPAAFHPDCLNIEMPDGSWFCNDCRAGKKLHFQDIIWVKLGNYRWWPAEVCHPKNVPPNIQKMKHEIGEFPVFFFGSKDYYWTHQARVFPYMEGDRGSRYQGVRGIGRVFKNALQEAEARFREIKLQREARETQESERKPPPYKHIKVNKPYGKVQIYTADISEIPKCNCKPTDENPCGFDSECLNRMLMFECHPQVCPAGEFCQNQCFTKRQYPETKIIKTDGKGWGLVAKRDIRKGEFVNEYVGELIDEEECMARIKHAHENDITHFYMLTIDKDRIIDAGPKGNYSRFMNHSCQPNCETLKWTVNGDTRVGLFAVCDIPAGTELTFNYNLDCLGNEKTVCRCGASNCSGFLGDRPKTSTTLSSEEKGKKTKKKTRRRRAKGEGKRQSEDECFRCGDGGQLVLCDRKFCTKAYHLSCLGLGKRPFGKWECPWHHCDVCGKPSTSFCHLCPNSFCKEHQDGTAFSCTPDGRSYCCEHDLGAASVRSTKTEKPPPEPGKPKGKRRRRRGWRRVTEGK

Activity change, negative = inhibition, inactive:
O=C(CSc1nccn1-c1ccc(F)cc1)NCc1ccc(F)cc1 -0.835%
Cc1cccc2c(=O)c(C(=O)NCc3ccc(F)cc3)c[nH]c12 -0.748%
CN(Cc1nc2ccccc2c(=O)[nH]1)C(=O)c1cc2c(s1)CCCCC2 3.16%
O=C(O)COc1ccccc1/C=N/Nc1ccc(S(=O)(=O)Nc2ccc(Cl)cc2)cc1[N+](=O)[O-] -8.28%
O=C(/C=C/c1ccco1)N(c1ccccn1)c1ccccn1 -13.1%
COc1ccc(CCC(=O)Nc2ccc(S(=O)(=O)Nc3nccc(C)n3)cc2)cc1 -0.912%
Cc1cc(NS(=O)(=O)c2ccc(NC(=O)CSc3nnc(-c4ccncc4)n3Cc3ccco3)cc2)nc(C)n1 -1.22%
O=C(Nc1ccccc1C(=O)O)c1cncc(Br)c1 -1.11%
O=C(NNC(=S)Nc1ccccc1)c1ccco1 1.83%
Cn1c(N)c(C#N)c2c(c1=S)CSC(C)(C)C2 -1.03%
CCN(C(=O)/C=C/c1ccc2c(c1)OCO2)c1ccccc1 4.24%
CC(=O)Nc1ccc(S(=O)(=O)NCCSCc2c(Cl)cccc2Cl)cc1 -3.69%
NS(=O)(=O)c1ccc(N/N=C/c2ccc(O)c(O)c2O)c([N+](=O)[O-])c1 -9.13%
CCCCn1c(Cn2nc(C(=O)O)c3ccccc3c2=O)nc2cc(S(N)(=O)=O)ccc21 1.6%
CCOC(=O)c1nnn(-c2nonc2OC)c1-c1ccccc1 -1.04%
N#Cc1c2nc3ccccc3nc2n2cc(NC(=O)c3ccc(F)cc3)ccc12 -13.8%
C=CCn1c(NS(=O)(=O)c2ccccc2)c(S(=O)(=O)c2ccc(C)cc2)c2nc3ccccc3nc21 -4.72%
N#Cc1c(N)n(-c2ccc(C(=O)O)cc2)c2nc3ccccc3nc12 -1.49%
CCCCn1c(NS(=O)(=O)c2ccccc2)c(S(=O)(=O)c2ccc(C)cc2)c2nc3ccccc3nc21 -15.4%
COc1ccccc1N1CCN(C2CCN(C(=O)c3cccc(F)c3)CC2)CC1 -2.67%
Cc1cccc(NCCNc2cccc(C)c2)c1 -4.46%
COc1cnc(-c2ccccn2)nc1Oc1cccc(C(F)(F)F)c1 -6.31%
COc1cccc(CNC(=O)CSc2nnc3c(n2)[nH]c2ccccc23)c1 -0.049%
CCOc1ccc(S(=O)(=O)N2CCCC(C(=O)NCCN3CCOCC3)C2)cc1Cl (stereo not given) -1.23%
CNC(=O)COC(=O)/C=C/c1cccs1 -2.65%
Cc1ccc(S(=O)(=O)N2CCC(NC(=O)c3cccnc3)CC2)cc1Cl -1.49%
COc1cccc(C(C(=O)NC2CCCC2)N(C(=O)c2csnn2)C2CC2)c1 (stereo not given) 0.925%
CCc1c(C)nc2ncnn2c1Nc1ccc(C)cc1 1.68%
Nc1nc(COC(=O)c2ccco2)nc(Nc2ccccc2)n1 -2.2%
COc1ccccc1N1CCN(S(=O)(=O)CCNC(=O)c2ccc(Br)o2)CC1 6.82%
CCC(=O)N1CCN(c2ccc(Cl)cc2NC(=O)c2ccc(Br)o2)CC1 -3.46%
CCCCn1nnc(NC(=O)c2ccco2)n1 -1.6%
Cc1cc(C)n(-c2nc(NCC(C)O)c3c4c(sc3n2)COC(C)(C)C4)n1 (stereo not given) 1.56%
CC(=O)C1=C(O)C(=O)N(CCc2c[nH]c3ccccc23)C1c1ccco1 (stereo not given) 3.52%
Oc1cccc2c(NC(=S)Nc3ccc(OC(F)F)cc3)cccc12 -10.1%
COc1ccc(-c2nnc(SCC(=O)c3ccc(O)cc3O)o2)cc1 1.31%
CCCc1cc(=O)[nH]c(SCc2cc(=O)oc3cc(C)c(C(C)C)cc23)n1 1.35%
CC(=O)c1ccc(N2CCN(C(=O)[C@H](C)NC(=O)c3ccccc3Cl)CC2)cc1 -2.29%
COc1cc(-c2nnn(Cc3ccccc3C)n2)cc(OC)c1OC -0.317%
O=C1Nc2cc(C(=O)N3CCC(N4CCCCC4)CC3)ccc2S/C1=C\c1ccccc1 -12.6%
CCCc1[nH]n(-c2nc3ccccc3s2)c(=O)c1C=NCCCN(CC)CC -8.45%
O=C(CSc1ccc(-c2cccnc2)nn1)N1CCCC1 3.73%
CCn1c(-c2cc3c(C(F)(F)F)nn(C)c3s2)n[nH]c1=S -2.33%
Cc1ccc(Sc2ncccc2C(N)=O)cc1 -2.36%
Cc1cc(C)cc(NC(=O)C2C3C=CC4(O3)C2C(=O)N(CCCN2CCCC2)C4C(=O)NC2CCCC(C)C2C)c1 (stereo not given) 1.04%
CCOC(=O)Cn1ncc(-c2ccccc2)c1N -2.26%
Cc1cc(-c2ccc(C)c(S(=O)(=O)N3CCN(c4ccccn4)CC3)c2)on1 -3.06%
C/C(=C\C(=O)c1ccccc1)Nc1ccc(O)cc1 1.87%
Clc1cccc(N2CCN(CCCN3CCN(c4ccccc4)CC3)CC2)c1 -6.37%
Fc1ccccc1NC(=S)Nc1cccc2cnccc12 -0.635%
